# In the library only some 21% were active in any assay of this set; here they are far more common.
# Shiga inhibitor: Shiga toxin inhibition. 290,000 tested, 9.2% active. AID 2315. Vero cells, Shiga toxin protein synthesis inhibition reporter. inhibition, % at 38.7 µM; in the data active = inhibition mostly above about 28%, no sharp cut-off; inactive = mostly below about 43%; also: 0% is about no effect
# NS1 inh: influenza NS1 inhibition | Potency, µM (top dose mostly 46.1 µM), for the others: top-dose activity, positive = more growth | 270,000 tested, 0.4% active; also: potency is read from the fitted curve at half-maximal effect; actives are rising curves; nearly all actives have a fitted effect of over 50% in size
#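 S. cerevisiae expressing influenza A NS1, grown in glucose, washed, then diluted 1:100 into pH 6.0 -URA galactose medium with 23 nl compound. Growth recovery read as OD600; NS1-free strain serves as control.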
# SARS PLP yeast: blocks SARS-CoV papain-like protease in a yeast assay; S. cerevisiae expressing SARS-CoV PLpro, growth rescue; Potency, µM (doses to about 32.9 µM), inactives show top-dose activity, positive = growth rescue, actives largely listed as activators; 330,000 tested, 0.19% active; AID 485353; also: potency is read from the fitted curve at half-maximal effect; 0% is about no effect; nearly all actives have a fitted effect of over 55% in size
# Pf growth 48h: P. falciparum growth inhibition at 48 hours (one generation); P. falciparum luciferase growth in erythrocytes, 48 h; Potency, µM (highest dose often 28.7 µM), inactives show at the highest dose activity change, negative = inhibition, usual class: inhibitors; 310,000 tested, 5.9% active; active = well fitted inhibition curve with a large enough effect; inconclusive = small, poorly fitted or top-dose-only effect, or another doubt; inactive = no such curve, though single readings can be large or run the other way; also: potency is read from the fitted curve at half-maximal effect; % is scaled to controls: 0 for no effect and ±100 for the full control effect
#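 First compound was added to culture medium, then infected red cells at 0.1% parasitemia and 2% hematocrit (final). After incubation at 37 C under 5% CO2, luciferase detection reagent was dispensed and light output recorded.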
# Pf growth 96h: P. falciparum growth inhibition at 96 hour, primary screen for plastid delayed-death inhibitors; Potency, µM (top dose mostly 28.7 µM), for the others: top-dose activity change, negative = inhibition, usual class: inhibitors; 320,000 tested, 6.9% active; P. falciparum luciferase reporter growth, 96 h; AID 504834; active = well fitted inhibition curve with a large enough effect; inconclusive = small, poorly fitted or top-dose-only effect, or another doubt; inactive = no such curve, though single readings can be large or run the other way; also: potency is read from the fitted curve at half-maximal effect; % is scaled to controls: 0 for no effect and ±100 for the full control effect
#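 Readout is luminescence from an integrated firefly luciferase in P. falciparum. Red cells, 2% hematocrit and 0.05% parasitemia final, were cultured with compound through two parasite generations (96 hours) at 37 C, 5% CO2.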
# CHX counter: counter-screen for Shiga toxin inhibitors: cycloheximide protein synthesis inhibition | max response, % | cell reporter, cycloheximide protein synthesis inhibition counterscreen | AID 2314 | 300,000 tested, 12% active; in the data active = max response mostly above about 13%, no sharp cut-off; inactive = mostly below about 14%; also: read at 38.3 µM for the half of the compounds with a filed dose; 0% is about no effect
# Starred values were filed as active, the others as inactive; i = inactive; ? = inconclusive; . = not tested or not shown; [ ] = remark or other dose. Unless noted, calls follow the shape of the full dose curve.
SMILES,Shiga inhibitor,NS1 inh,SARS PLP yeast,Pf growth 48h,Pf growth 96h,CHX counter
CN(C)CCCNC(=O)/C(=C\c1ccc(-c2ccc(Br)cc2)o1)NC(=O)c1ccccc1,-24.5,2.2%,11.6%,10.4µM*,?,-8.5
COc1cccc(C(=O)Nc2cc(C(=O)NCCc3ccccc3)ccc2Cl)c1,33.9,-4.7%,-0.6%,28.0%,.,20.5*
Cc1cccc(C)c1NC(=O)CNC(=O)c1ccc2nc[nH]c2c1,.,.,-2.3%,5.1%,2.3%,.
O=C(c1ccccc1)c1ccc(OCCCCN2CCCCC2)cc1,14.4,4.5%,1.2%,-1.5%,.,-1.6
O=C(Nc1nc2c(F)cc(F)cc2s1)c1ccc2c(c1)OCCO2,.,.,0.8%,224.5%,39.7%,.
N#CC/C(N)=N/Nc1nc2ccccc2nc1Cc1ccccc1,-12.4,?,0.4%,4.65µM*,?,-8.3
Cc1ccccc1-c1nc(-c2ccc(NC(=O)c3cccs3)cc2)no1,82.4*,-21.8%,0.5%,?,23.4%,46.0*
Cc1ccc(C(=O)N2CCCC2)cc1S(=O)(=O)Nc1cccc(C)c1C,-15.8,-0.9%,0.9%,-3.6%,?,-0.6
O=C(CN1CCN(c2ccccc2)CC1)Nc1ccccc1Sc1ccccc1,-8.0,-8.4%,-2.5%,?,9.28µM*,0.7
C=C(C)C(O)Cc1c(OC)ccc(C(=O)/C=C/c2ccc(O)cc2)c1O (stereo unspecified),.,.,-14.7%,.,.,.
Cn1cc(CNC(=O)c2cc(-c3ccccc3)nc3ccc(Br)cc23)cn1,21.3,11.5%,9.8%,13.1µM*,?,-1.7
CCCCOc1ccc(-c2ncc(Cl)cn2)cc1,35.2*,2.7%,3.2%,150.7%,?,17.4*
C=CCN1C(=O)C2C3C=CC(C2C1=O)C1C2C(=O)N(CC=C)C(=O)C2C31 (stereo unspecified),4.2,0.7%,1.3%,23.1%,2.8%,-0.4
O=C(NC(=S)N1CCN(c2ccc(F)cc2)CC1)C12CC3CC(CC(C3)C1)C2,-25.6,10.6%,-5.0%,?,?,-2.9
COc1cc(/C=C(\C#N)c2nn(CCO)c(N)c2C#N)cc(OC)c1OC,-4.3,-2.4%,7.3%,7.38µM*,-14.5%,-3.2
CC(C)c1ccc(S(=O)(=O)c2cn(Cc3ccc(F)cc3)c3cc4c(cc3c2=O)OCO4)cc1,-9.6,19.7%,26.3%,?,-5.1%,-3.9
COC(=O)Cn1c(=NC(=O)c2ccc(S(=O)(=O)N3CCc4ccccc4C3)cc2)sc2cc(OC)ccc21,-4.7,-3.4%,-1.6%,?,?,-1.5
CN(C)c1ccc(NC(=O)c2ccc3nc[nH]c3c2)cc1,137.6*,-0.6%,1.8%,60.8%,130.5%,51.4*
CN(C)S(=O)(=O)c1ccc(C(=O)Oc2cc(=O)[nH]c3ccccc23)cc1,-3.8,-31.9%,6.7%,11.5%,8.28µM*,-4.0
CCOC(=O)c1cnc2c(C(F)(F)F)cccc2c1NCCCN1CCOCC1,-14.3,7.7%,-6.4%,5.22µM*,221.7%,-2.6
O=C(COC(=O)c1ccc([N+](=O)[O-])o1)Nc1ccc(N2CCOCC2)cc1,.,.,-13.3%,.,.,.
O=C1c2ccccc2C(=O)N1CSc1nnc(Nc2ccccc2)s1,18.2,2.6%,0.9%,22.2%,27.9%[5.75 µM],-3.6
CCCCNC(=O)/C(=C\c1ccc([N+](=O)[O-])o1)NC(=O)c1ccccc1,50.3,.,-1.9%,?,-18.7%,16.0
Cc1cccc(C(=O)Oc2ccc(/C=N/O)cc2)c1,45.0*,-16.2%,-10.3%,i,?,47.7*
CC(C)(C)OC(=O)N[C@@H](Cc1c[nH]c2ccccc12)C(=O)O,24.8,.,.,.,.,-5.5
CC/C(=N\NC(=O)CNC(=O)/C=C/c1ccco1)c1ccccc1,64.4,?,1.2%,50.2%,-1.0%,-1.5
CCOC(=O)N1CCN(C(=O)CSC2=NS(=O)(=O)c3ccccc3N2)CC1,.,.,-7.5%,2.6%,-0.5%,.
COc1cc(SC#N)ccc1N=Cc1c(C)[nH]n(-c2ccc(C)c(C)c2)c1=O,-7.9,-4.3%,-78.3%,5.22µM*,-28.2%,0.5
CC1=NN(c2ccccc2)C(=O)C1C=Nc1ccccc1O (stereo unspecified),27.4*,-33.7%,-3.0%,5.22µM*,?,14.3
CC1(C)Cc2c(c(N3CCOCC3)nc3sc(C(N)=O)c(N)c23)CO1,-18.3,11.9%,-1.3%,-13.5%,-16.6%,6.0
